What follows are compounds tested against AMP-activated protein kinase, AMPK (Homo sapiens) (UniProt P54646+O43741+P54619+Q9UGJ0+Q9Y478+Q13131+Q9UGI9) (assay: AMP-dependent Kinase enzyme assay. An in vitro enzyme assay that detects ADP turnover that is directly proportional to AMPK activity. This uses naive AMPK that is activated during the assay with MK-8722). Details: 30 µM.
Type: functional
Design: scale not given: direction of the effect not stated beside the values

In order of falling Percent Effect:
1. NC(=O)CC1CCN(c2cncc(OCc3ccccc3)n2)CC1  20.6%
2. CC(=O)Nc1ccc(-c2ccccc2NC(=O)CN)cc1  17.8%
3. N#Cc1cc(S(N)(=O)=O)ccc1N1CCc2c(Cl)cccc2C1  17.4%
4. CS(=O)(=O)N1CCCC(c2cccc(-c3ccccc3F)n2)C1 (centres undefined)  12.2%
5. Cc1n[nH]c(C)c1CCNC(=O)Nc1ccc2c(c1)COC2  11.6%
6. CCC(C)C(=O)Nc1ccc(CCN2CCOCC2)cc1 (centres undefined)  11.3%
7. CC(C(=O)NCC(C)(C)c1ccc2c(c1)OCCO2)n1cncn1 (centres undefined)  11.3%
8. Cc1nn(-c2ccccc2)c2nc(C(C)(C)CN3CCN(C)CC3)[nH]c12  9.98%
9. CSc1ccc(C(=O)C2CCCN(C(=O)CCCn3cncn3)C2)cc1 (centres undefined)  9.79%
10. Cc1nncn1CCN1C(=O)CC2(CCCC2)CC1=O  9.66%
11. O=C(CNc1ccc(OC2CCOC2)cc1)NCc1ccco1 (centres undefined)  7.98%
12. CCS(=O)(=O)NCC(=O)N1CCC(c2cc3ccccc3[nH]2)CC1  6.95%
13. Cc1cc(C(=O)NCCC2CCN(C)CC2)ccc1N(C)S(C)(=O)=O  6.31%
14. Cc1nccn1[C@@H]1CC[C@@H](N(C)S(=O)(=O)c2ccccc2F)[C@H]1O  5.86%
15. COC(=O)CC1CSCCN1C(=O)CCc1c(C)nn(C)c1C (centres undefined)  5.71%
16. CCC(=O)Nc1cccc(OCC(=O)N[C@@H]2C[C@H]3CC[C@@H]2C3)c1  3.88%
17. N#Cc1cccc(N2CCC(CO)(CCOc3ccccc3)CC2)n1  3.85%
18. Cc1ccc(OCC2CCCN(c3cc(C(N)=O)ccn3)C2)cc1 (centres undefined)  2.7%
19. COCCn1ccnc1C1CCCN(C(=O)CSc2nnc(C)o2)C1 (centres undefined)  1.51%
20. Cc1ccccc1C(=O)NC[C@@H]1CCN(C(=O)c2cscn2)C[C@H]1O  1.22%
21. CC(C(=O)Nc1cccc(F)c1)N(C)CCN1CCOCC1 (centres undefined)  0.543%
22. C=Cn1ncc(CN2CCC(c3ncc(Cl)cc3S(C)(=O)=O)CC2)c1C  -0.153%
23. CCC(C)NC(=O)Nc1cccc(OCC#N)c1 (centres undefined)  -0.326%
24. CCC1COCCN1C(=O)NCc1nccn1Cc1ccccc1 (centres undefined)  -0.566%
25. COc1cccc(CC(=O)N2CCc3ncnc(NCCO)c3CC2)c1  -1.01%
26. O=C(NCC(=O)N1CCCCC1)c1sccc1C1CC1  -1.89%
27. Cc1cc(NC(=O)NCCO)nn1-c1ccc(Cl)cc1Cl  -2.67%
28. Cc1n[nH]c(C)c1CCN(C)C(=O)c1ccc(CN2CCCCC2)cc1  -2.68%
29. OCc1csc(N2C[C@@H](CN3CCCCCC3)[C@@H](CO)C2)n1  -3.32%
30. CSCCC(=O)N1CCN(CC(O)C(C)(C)C)CC1 (centres undefined)  -4.07%
31. O=c1c(CN2CCCCC2)coc2ccc(Cl)cc12  -4.07%
32. O=C(NCc1ccc(-n2cncn2)nc1)c1cc(Cl)ccn1  -4.58%
33. Cc1nc(O)cc(CN2C[C@H](NS(=O)(=O)N(C)C)[C@@H](C3CC3)C2)n1  -5.32%
34. CC(=O)N1CCCN(C(=O)NC(C)Cn2ccnc2)CC1 (centres undefined)  -5.96%
35. O=C(CC1CCCC1)NCCS(=O)(=O)N1CCN(c2ccccc2)CC1  -7.22%
36. CCc1cc(NCCCNS(C)(=O)=O)nc(-c2ccccn2)n1  -7.82%
37. CN(C1CCCCC1)S(=O)(=O)NCC1Cc2ccccc2O1 (centres undefined)  -9.03%
38. CN(C)c1ncccc1CNC(=O)NCC(c1cccs1)N(C)C (centres undefined)  -9.48%
39. CN1CCOC(CNCC(=O)NCCC2=CCCCC2)C1 (centres undefined)  -9.7%
